Compound activity as filed in PubChem.
Rows were chosen to be rich in hits. Some 4.1% of all compounds tested hit in one or more screens of this group.
ssDAF-12 act: activates DAF-12 receptor from parasite S. stercoralis. activation, % at 6.8 µM. 370,000 tested, 1% active. HEK293 ssDAF-12/GRIP1 lit1-tk-luc reporter, luminescence; % of 3 µM dafachronic acid response;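 active = activation above the mean over all tested compounds plus 3 SD, cut at about 0.9% in these data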
DAX1 inh-1: NR0B1 (DAX1) inhibition; HEK293 Gal4-DAX1 luciferase reporter, luminescence; inhibition, % at 6.75 µM; 340,000 tested, 0.99% active;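 active = inhibition above the mean over all tested compounds plus 3 SD, cut at about 4.2% in these data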;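 note: inhibition shows as a rise in luminescence from relieved DAX1 repression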
hcDAF12 agonist: H. contortus DAF-12 activation, primary screen. HEK293 hcDAF-12 lit1-tk-luc reporter, luminescence; 0% DMSO, 100% Δ7-dafachronic acid. AID 652067. 370,000 tested, 1.4% active. activation, % at 6.8 µM;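 active = activation above the mean of all tested compounds plus 3 SD, cut at about 5.5% in these data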
hgDAF-12 ag: agonists of H. glycines DAF-12 nuclear receptor. activation, % at 6.8 µM. HEK293 GAL4-hgDAF12 UAS-luciferase reporter, agonist luminescence; normalized to butyrate control. 370,000 tested, 1.8% active;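 active = activation above a cutoff set at the mean of all screened compounds plus 3 SD, cut at about 10% in these data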
DAX1 inh-2: inhibitors of DAX1 repression of SF-1 activated StAR promoter | HEK293T StAR-luciferase reporter, SF-1/DAX-1 repression relief | inhibition, % at 6.8 µM | 370,000 tested, 1.1% active;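 active = inhibition above the mean over all tested compounds plus 3 SD, cut at about 3.6% in these data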;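 note: higher inhibition means more luminescence from relief of DAX-1 repression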
hgDAF12 ag: confirmation of H. glycines DAF-12 agonists. 3,300 tested, 80% active. shares compounds with hgDAF-12 ag. HEK293 GAL4-hgDAF12 luciferase reporter, agonist mode; percent of butyrate response. activation, % at 6.8 µM. AID 743050;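 active = mean activation over triplicate wells above the hit cutoff derived from the earlier primary screen, cut at about 11% in these data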
LXR ag 2: activates human LXR-beta, counter-screen for DAF-12 agonists. shares compounds with hgDAF-12 ag. HEK293 Gal4-LXR luciferase reporter, 24 h. activation, % at 6.8 µM. 3,300 tested, under 10 active. AID 743051;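 active = mean activation of the triplicate above a set limit carried over from the primary screen, none filed active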
Target sequence (P55055 whole entry, looked up, the tested form may be a part): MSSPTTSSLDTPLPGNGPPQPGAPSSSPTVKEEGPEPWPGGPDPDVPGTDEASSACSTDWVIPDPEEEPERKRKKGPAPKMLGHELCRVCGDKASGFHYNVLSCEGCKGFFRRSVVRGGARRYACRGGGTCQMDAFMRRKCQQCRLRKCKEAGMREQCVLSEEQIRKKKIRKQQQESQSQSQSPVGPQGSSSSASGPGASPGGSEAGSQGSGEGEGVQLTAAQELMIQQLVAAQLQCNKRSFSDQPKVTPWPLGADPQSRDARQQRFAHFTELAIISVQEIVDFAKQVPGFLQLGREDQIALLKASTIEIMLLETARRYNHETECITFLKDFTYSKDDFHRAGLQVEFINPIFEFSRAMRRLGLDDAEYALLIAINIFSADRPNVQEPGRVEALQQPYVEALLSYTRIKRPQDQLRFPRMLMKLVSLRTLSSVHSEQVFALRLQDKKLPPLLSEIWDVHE
Each line names hits and unclear results; the compound was inactive in the other large screens (follow-up assays come after a bar, where shown).

COC(=O)C1CN(Cc2ccccc2)CCS(=O)(=O)N1Cc1ccc(C(F)(F)F)cc1 (centres undefined)	none (no result: DAX1 inh-1)
COCCCNC(=O)Cn1nc(Cc2ccncc2)c2ccccc2c1=O	none (no result: DAX1 inh-1)
Cc1ccc(NC(=O)c2ccc(F)cc2)nc1	hgDAF-12 ag 15 | hgDAF12 ag 12 | LXR ag 2 inactive
Cc1cc(C(=O)CSc2ncccn2)c(C)n1-c1cccc(F)c1	ssDAF-12 act 2.3, hcDAF12 agonist 6.1, hgDAF-12 ag 14, DAX1 inh-2 4.3 | hgDAF12 ag 15 | LXR ag 2 inactive
Cc1ccccc1C(=O)NC(CC(C)C)C(=O)OCc1cc(=O)n2cc(Br)ccc2n1 (centres undefined)	hgDAF-12 ag 14 | hgDAF12 ag 11 | LXR ag 2 inactive
O=C(c1cc(C2CC2)on1)N(C1CCCCC1)C1CCCCC1	none (no result: DAX1 inh-1)
COc1ccc(-c2nc(C#N)c(NCc3ccco3)o2)cc1	hgDAF-12 ag 15.6 | hgDAF12 ag 16.1 | LXR ag 2 inactive
Cc1ccccc1C(=O)NC1CCCCCCC1	ssDAF-12 act 1.0, hgDAF-12 ag 14.6 | hgDAF12 ag 12.2 | LXR ag 2 inactive
CNC(=O)C1=C(C)Nc2nc3ccccc3n2C1c1ccc(F)cc1 (centres undefined)	none
CN1CCN(/N=C/c2ccc(-c3ccccc3)cc2)CC1	hgDAF-12 ag 14 | hgDAF12 ag 12 | LXR ag 2 inactive
COc1ccc(O)c(C2=Nc3ccccc3N=C(c3ccccc3)C2)c1	hgDAF-12 ag 14 | hgDAF12 ag inactive | LXR ag 2 inactive
COc1ccccc1CCC[C@H](CCS(=O)(=O)C(C)C)CC1CCCCC1	none (no result: DAX1 inh-1)
O=C(CSc1nc2ccccc2nc1N1CCCC1)N1CCN(C(c2ccccc2)c2ccccc2)CC1	none (no result: DAX1 inh-1)
Cc1ccc(N=Nc2ccc(O)cc2)c(Br)c1	hgDAF-12 ag 15 | hgDAF12 ag 16 | LXR ag 2 inactive
Cn1cccc1C(=O)NCC1CCCCC1	none
COc1cc(N)ccc1NC(=O)c1cc2ccccc2o1	hgDAF-12 ag 17 | hgDAF12 ag inactive | LXR ag 2 inactive
O=C1CCc2cc(S(=O)(=O)Nc3ccccc3Cl)ccc2N1	none
CN(c1ccccc1)S(=O)(=O)c1cccc(NC(=O)c2cc3ccccc3oc2=O)c1	hgDAF-12 ag 16 | hgDAF12 ag inactive | LXR ag 2 inactive
COc1ccccc1NS(=O)(=O)c1cccc(NC(=O)c2cc3ccccc3oc2=O)c1	hgDAF-12 ag 16 | hgDAF12 ag 13 | LXR ag 2 inactive
CC(=O)Nc1ccc(NC(=O)CNC(=O)COc2ccccc2)cc1	none
COc1ccc(CCNC(=O)c2cc(-c3ccncc3)nc3c(Cl)cccc23)cc1OC	none
O=C(N/N=C/c1cn(-c2ccccc2)nc1-c1cc2ccccc2o1)c1c[nH]c2ccccc12	hgDAF-12 ag 19.0 | hgDAF12 ag 12.8 | LXR ag 2 inactive
COc1ccccc1Oc1ccc(N/C=C/C(=O)c2ccco2)cc1	none
Cc1ccc(S(=O)(=O)Nc2ccccc2[N+](=O)[O-])cc1	hgDAF-12 ag 27.8 (no result: DAX1 inh-1) | hgDAF12 ag inactive | LXR ag 2 inactive
Cc1ccc2nc(-c3cccc(Cl)c3)c(Cc3ccsc3)n2c1	hgDAF-12 ag 16 (no result: DAX1 inh-1) | hgDAF12 ag inactive | LXR ag 2 inactive
Cn1c(/C(C#N)=C(\O)c2ccc([N+](=O)[O-])cc2)nc2ccccc21	none
COC(=O)c1cc(-c2ccc3ccccc3c2)c(=O)n2c1CCC2	none (no result: DAX1 inh-1)
O=C(N/N=C1\C2CN3CCN(C2)CC1(c1ccccc1)C3)c1ccc(F)cc1	none
Nc1ccccc1NC1=CC(=O)CC(c2ccco2)C1 (centres undefined)	hgDAF-12 ag 13 | hgDAF12 ag inactive | LXR ag 2 inactive
Cc1ccc(C(=O)N2CCc3ccccc32)o1	ssDAF-12 act 2.1, hgDAF-12 ag 15, DAX1 inh-2 3.8 | hgDAF12 ag 16 | LXR ag 2 inactive
Cc1nn2c(N)c(-c3ccccc3)cnc2c1-c1ccc(Cl)cc1	hgDAF-12 ag 13.9 | hgDAF12 ag 16.5 | LXR ag 2 inactive
C[C@@H]1CN([C@@H](C)CO)C(=O)c2c(c3ccccc3n2C)-c2ccccc2CO[C@H]1CN(C)C(=O)[C@H](C)c1ccccc1	none
COc1ccc(-n2c(C)cc(/C=C3\SC(=S)NC3=O)c2C)cc1	none
CN(C)c1ccc(N=Nc2ccccc2C(=O)OCC(=O)N2CCCC2)cc1	none
O=C(CNC(=O)c1cccs1)c1ccc(Br)cc1	hgDAF-12 ag 15 | hgDAF12 ag 14 | LXR ag 2 inactive
CC(C)(C)OC(=O)NCCc1ccccc1/C=C/S(=O)(=O)NC1CCCC1	none (no result: DAX1 inh-1)
C=CCNc1nc(Nc2ccc(OC)cc2)nc(OC)n1	none
O=C(/C=C/c1ccccc1)Nc1cc(S(=O)(=O)N2CCOCC2)ccc1N1CCCC1	none
Cc1cc(OCC(=O)Nc2c(C(C)C)cccc2C(C)C)no1	hgDAF-12 ag 20 | hgDAF12 ag inactive | LXR ag 2 inactive
Nc1nc2ccc(O)cc2s1	none
O=C(/C=C/Nc1ccc(Oc2ccccc2Cl)cc1)c1ccco1	hgDAF-12 ag 15 | hgDAF12 ag 17 | LXR ag 2 inactive
Cc1cc(O)cc(=O)n1-c1cc(F)c(F)c(F)c1	none (no result: DAX1 inh-1)
CCCCCN(C(=O)CCC(=O)OCC(=O)N(C)C1CCCCC1)c1c(N)n(CCCC)c(=O)[nH]c1=O	hgDAF-12 ag 14 | hgDAF12 ag inactive | LXR ag 2 inactive
CC1=C[C@]2(CN(CC3CC3)C3=N[C@H](c4ccccc4)CC(=O)N32)n2c(=O)n(-c3ccccc3)c(=O)n2C1	none (no result: DAX1 inh-1, DAX1 inh-2)
Cc1ccccc1Nc1nnc(SCC2CCCCO2)s1 (centres undefined)	hgDAF-12 ag 15.2, DAX1 inh-2 4.2 | hgDAF12 ag 17.4 | LXR ag 2 inactive
COc1cc(-c2csc(N3CCC(C(N)=O)CC3)n2)cc(OC)c1OC	none (no result: DAX1 inh-1, DAX1 inh-2)
O=C(O)CCS(=O)(=O)c1ccccc1Cl	hgDAF-12 ag 17 | hgDAF12 ag inactive | LXR ag 2 inactive
C=CCN1[C@@H](CC(C)C)COc2cccc(N3CCCC3)c2S1(=O)=O	none (no result: DAX1 inh-1)
O=C(NNC(=S)Nc1ccccc1)c1ccc(O)cc1	DAX1 inh-1 6.0, hgDAF-12 ag 15 | hgDAF12 ag 12 | LXR ag 2 inactive
O=c1[nH]c2ccccc2nc1/C=C/c1ccc(O)cc1	hgDAF-12 ag 14 | hgDAF12 ag inactive | LXR ag 2 inactive
